# Values joined by “and” are separate entries in the source; they are usually repeats but may differ in a detail not shown here. Identical values can stand only once. A number with no mark means an inactive call. Active and inactive are the calls of the source.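 The calls were made as follows: active = inhibition reaching about 16% in any single replicate (limit read from the data); inactive = the rest.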
# Target: Hexokinase HKDC1 (Homo sapiens) (UniProt Q2TB90)
# Assay: compounds lowering human HKDC1 activity – biochemical, single concentration, confirmation (AID 504710)
# Conditions: recombinant HKDC1, G6PDH/diaphorase/resazurin fluorescence; at 20 µM; active compounds read high
# Hexokinase HKDC1 (Homo sapiens), sequence (Q2TB90 whole entry, looked up): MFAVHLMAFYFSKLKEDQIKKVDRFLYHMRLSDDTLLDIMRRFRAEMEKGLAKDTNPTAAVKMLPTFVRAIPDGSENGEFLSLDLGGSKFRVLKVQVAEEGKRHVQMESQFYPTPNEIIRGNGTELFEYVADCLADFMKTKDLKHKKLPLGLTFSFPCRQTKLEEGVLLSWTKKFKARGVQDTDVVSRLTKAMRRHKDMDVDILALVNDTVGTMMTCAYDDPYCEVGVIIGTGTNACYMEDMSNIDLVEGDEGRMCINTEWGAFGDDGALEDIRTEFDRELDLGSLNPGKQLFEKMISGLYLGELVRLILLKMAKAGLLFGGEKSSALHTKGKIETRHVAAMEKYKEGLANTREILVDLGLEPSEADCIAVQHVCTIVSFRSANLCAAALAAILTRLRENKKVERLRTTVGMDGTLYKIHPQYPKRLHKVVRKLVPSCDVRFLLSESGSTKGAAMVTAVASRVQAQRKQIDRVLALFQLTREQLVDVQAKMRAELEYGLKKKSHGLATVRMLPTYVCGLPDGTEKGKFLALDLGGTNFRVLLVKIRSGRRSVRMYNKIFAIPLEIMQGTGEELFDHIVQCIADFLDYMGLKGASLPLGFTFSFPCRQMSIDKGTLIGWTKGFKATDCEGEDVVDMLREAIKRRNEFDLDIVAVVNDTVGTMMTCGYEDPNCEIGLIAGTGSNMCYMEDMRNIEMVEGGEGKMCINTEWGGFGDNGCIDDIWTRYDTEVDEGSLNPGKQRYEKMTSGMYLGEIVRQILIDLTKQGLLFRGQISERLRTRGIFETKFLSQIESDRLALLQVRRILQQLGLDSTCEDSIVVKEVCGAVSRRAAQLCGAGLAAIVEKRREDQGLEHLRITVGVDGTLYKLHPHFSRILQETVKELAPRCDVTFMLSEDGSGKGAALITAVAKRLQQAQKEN
row,SMILES,inhibition
1,CCOC(=O)c1c(C)[nH]c(C2=NNC(=Nc3ccccc3OC)SC2)c1C,-86.4%
2,O=C(O)CSc1cc(NS(=O)(=O)c2ccc(Cl)cc2)c2ccccc2c1O,45.6% (active)
3,CCOC(=O)c1ccc(NC(=O)CSc2n[nH]c(-c3ccncc3)n2)cc1,50.3% (active)
4,Oc1ccc(/C=N/Nc2ncc(Br)cn2)c(O)c1,44.6% (active)
5,CC[n+]1c(/C=C2\Sc3ccccc3N2C)ccc2cccc(C)c21,-37.8%
6,Cc1ccc(C)c(-n2c3nc(=O)[nH]c(=O)c-3cc3cc([N+](=O)[O-])ccc32)c1,39.2% (active)
7,Cc1ccc(-n2c3nc(=O)[nH]c(=O)c-3cc3cc([N+](=O)[O-])ccc32)cc1,56.2% (active)
8,NC(=NCCCCCCN=C(N)/N=C(\N)Nc1ccc(Cl)cc1)/N=C(\N)Nc1ccc(Cl)cc1,49.3% (active) and 46.4% (active)
9,S=C1Cc2ccccc2N1,-192%
10,CN1c2ccc(C=O)c3c(C=O)ccc(c23)N(C)C1(C)C,61.2% (active)
11,CC(=NNC(=S)SCc1ccccc1)c1ccccn1,-28.3%
12,CCc1ccc(S(=O)(=O)/N=C2\C=C(Nc3ccc(C(=O)O)cc3)C(=O)c3ccccc32)cc1,59.8% (active)
13,Cn1c2ccccc2c(=O)c2c(=O)n(-c3ccc(F)cc3)c(-c3cccs3)nc21,66% (active)
14,Cc1cc(C)n2cc(CSc3nnc(-c4ccccc4)c(-c4ccccc4)n3)nc2n1,38.5% (active)
15,Cc1ccc(C)c(S(=O)(=O)Nc2cc(SCC(=O)O)c(O)c3ccccc23)c1,55.2% (active)
16,Cc1ccccc1N=C1NN=C(c2ccccc2F)CS1,-40.3%
17,COC1(NS(=O)(=O)c2ccc(Br)cc2)C(C)=CC(=O)C=C1C,26.3% (active)
18,COC1=CC(=O)c2c(ccc3ncnc(N)c23)C1=O,87.6% (active)
19,CC(OC(=O)c1cc(O)c2ccccc2c1O)C(=O)Nc1ccc(C(N)=O)cc1 (configuration not stated),28.4% (active)

row,SMILES,inhibition
1,CC1=NOC(=O)/C1=C\c1ccc(-c2ccc(Cl)cc2Cl)o1,47.4% (active)
2,CCCCC[C@H](O)/C=C/[C@@H]1[C@@H](C/C=C\CCCC(=O)OC)[C@@H](O)C[C@H]1O,61% (active)
3,O=C(COC(=O)c1n[nH]c2ccccc12)c1cccc(Br)c1,-30.5%
4,NC1=CC(=O)C(=O)c2ccccc21,48.7% (active)
5,COC1=CC(=O)C(OC)=C(OC)C1=O,71.9% (active)
6,O=C(C1=C(c2ccccc2)C(=O)c2ccccc2C1=O)c1ccccc1,52% (active)
7,CC(NNC(=S)N1CCN(c2ccccn2)CC1)c1nccc2ccccc12 (configuration not stated),-74.7%
8,O=C(O)c1cc(O)c2c(c1)[C@@H]([C@H]1c3cc(C(=O)O)cc(O)c3C(=O)c3c(O[C@@H]4O[C@H](CO)[C@@H](O)[C@H](O)[C@H]4O)cccc31)c1cccc(O[C@@H]3O[C@H](CO)[C@@H](O)[C@H](O)[C@H]3O)c1C2=O,34.1% (active)
9,O=C(NCCc1ccccc1)C(c1cccs1)N(C(=O)CCl)c1ccc(Cl)cc1 (configuration not stated),23% (active)
10,O=[N+]([O-])c1ccc(Sc2nc3ccccc3o2)c([N+](=O)[O-])c1,30.4% (active)
11,O=C1NC(=S)N/C1=C/c1cc2c(cc1[N+](=O)[O-])OCO2,-36.6%
12,Cc1ccc(C)c(-n2nnnc2Sc2nnnn2-c2ccccc2)c1,38.7% (active)
13,COc1ccc(-c2nc3c(c(=O)n(C)c(=O)n3C)n2CC2CC(c3ccccc3)=NO2)cc1OC (configuration not stated),-32.8%
14,CC(=O)Nc1ccc(C2=NNC(=Nc3ccc(S(=O)(=O)N4CCOCC4)cc3)SC2)cc1,-234%
15,Cc1oc2c(c1C(=O)c1ccc(Cl)cc1)C(=O)C(=O)c1ccccc1-2,46.1% (active)
16,O=C1C=C(Nc2ccccc2C(=O)O)c2ccccc2C1=O,44.3% (active)
17,Cc1cccc(-n2c3nc(=O)[nH]c(=O)c-3cc3cc([N+](=O)[O-])ccc32)c1,46.6% (active)
18,Fc1ccccc1N=C1NN=C(c2ccccc2)CS1,-53.4%

# From PubChem BioAssay AID504710 (Sanford-Burnham Center for Chemical Genomics, 2011)
